Most compounds without a hit are left out; they make up all but 2.4% or so of the library.
FEN1 inh: blocks human flap endonuclease 1. P39748. Recombinant FEN1 flap cleavage, fluorescence, 15 min. Potency, µM (doses to about 114 µM), for inactives: at the highest dose activity change, negative = inhibition, hits mostly inhibitors. 0.35% of 390,000 active. AID 588795; also: % is scaled to controls: 0 for no effect and ±100 for the full control effect; nearly all actives have a fitted effect of over 65% in size
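Potency values derive from four-parameter Hill fits of normalized qHTS data. The reaction used 10 nM FEN1 preincubated 15 min at room temperature with compound, then 50 nM DNA substrate, read at 0 and 15 min.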
POLK inh: DNA polymerase kappa (human) inhibition; Potency, µM (top dose mostly 107 µM), without a hit: at the highest dose activity, negative = inhibition, actives largely listed as inhibitors; AID 588579; purified Pol kappa, fluorescent DNA synthesis assay, 10 min; 0.53% of 400,000 active; also: % is scaled to controls: 0 for no effect and ±100 for the full control effect
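Inhibition of 10 nM Pol kappa is measured by a fluorescent read-out at 0 and 10 min following addition of 50 nM substrate (final), with a 15-min room-temperature compound preincubation.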
POLH inh: DNA polymerase eta (human) inhibition. recombinant Pol eta, fluorescent DNA replication assay. 1.2% of 390,000 active. Potency, µM (doses to about 114 µM), for inactives: at the highest dose activity change, negative = inhibition, actives largely listed as inhibitors. Q9Y253; also: % is scaled to controls: 0 for no effect and ±100 for the full control effect
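Pol eta (10 nM) was preincubated with compounds for 15 min at room temperature, after which fluorescent replication substrate (50 nM final) was added to start the reaction. Fluorescence was read kinetically at 0 and 10 min.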
WRN helicase inh: blocks human WRN helicase. WRN helicase unwinding, fluorescent forked duplex, kinetic. Potency, µM (top dose mostly 114 µM), for inactives: at the highest dose activity change, negative = inhibition, usual class: inhibitors. 0.46% of 360,000 active. AID 651768; also: % is scaled to controls: 0 for no effect and ±100 for the full control effect; nearly all actives have a fitted effect of over 55% in size
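Kinetic red-fluorescence monitoring (525/598 nm) tracks WRN helicase activity after 100 nM fluorophore-quencher forked duplex and 2 mM ATP are added to 20 nM enzyme pretreated 15 min at room temperature with compound.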
Pol iota inh: DNA polymerase iota (human) inhibition; Potency, µM (doses to about 115 µM), for inactives: at the top dose activity, negative = inhibition, hits mostly inhibitors; Q9UNA4; 1% of 390,000 active; AID 588590; Pol iota fluorescent replication assay, 10 min
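Pol iota at 10 nM preincubated 15 min with compounds at room temperature; reaction started with fluorescent substrate, 50 nM final. Fluorescence read kinetically at 0 and 10 min; buffer-only wells as negative control.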
Pol beta inh: inhibitors of human DNA polymerase beta. P06746. Pol beta primer extension/strand displacement, fluorescence kinetic. Potency, µM (highest dose often 114 µM), for the others: at the highest dose activity change, negative = inhibition, hits mostly inhibitors. 1.3% of 340,000 active. AID 485314; also: % is scaled to controls: 0 for no effect and ±100 for the full control effect
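Values derive from four-parameter Hill fits of normalized kinetic data: reads at 0 and 10 min following addition of 50 nM substrate to 10 nM Pol beta preincubated 15 min with compound.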
* marks the source's active call; other numbers are inactive results; ? = inconclusive; nt = no result given; ! = repeats disagree; [ ] = dose if it differs, or a comment. Calls follow the shape of the dose curve; as a rule, active = well fitted curve in the direction sought with a large enough effect; inconclusive = small, poorly fitted or top-dose-only effect, or another doubt; inactive = no such curve, though single readings can be large; an effect the other way counts as inactive or inconclusive. Potency is read from the fitted curve at half-maximal effect.

SMILES	FEN1 inh	POLK inh	POLH inh	WRN helicase inh	Pol iota inh	Pol beta inh
COc1cc2ccc(=O)oc2c(OC)c1OC	nt	-1%[60.1 µM]	nt	nt	nt	nt
CCCCOc1ccc(CNC(=O)c2cnc3sc(N4CCOCC4)nn3c2=O)cc1	0%	1%	-15%	nt	6%	0%
CCOC(=O)c1ccc(Cl)c(NC(=O)c2ccc(-c3ccccc3)cc2)c1	1%	-18%	-5%	31%	6%	-1%
Cn1ccsc1=NC(=O)c1ccc(=O)[nH]c1	7%	11%	-7%	9%	18%	1%
CSc1nc2sc3c(c2c(=O)n1-c1ccccc1)CCC(C(C)(C)C)C3 (stereo unspecified)	-6%	7%	-8%	nt	-5%	?
CCCCNS(=O)(=O)c1ccc2nc(-c3cccnc3)cc(C(=O)NCCCOCC)c2c1	7%	-4%[60.1 µM]	-17%	nt	-15%	45µM*
O=C(CSc1nnc(CNC(=O)c2c(F)cccc2F)o1)NCc1ccco1	0%	-29%	?	?	?	25µM*
CCCCCCc1cc2cc(-c3nnc(-c4cc(OC)c(OC)c(OC)c4)o3)c(=O)oc2cc1O	-22%	-9%	?	-10%	6%	8%
CCOC(=O)C1CCN(c2ncnc3c2cnn3-c2ccc(OC)cc2)CC1	-7%	-23%	-7%	-19%	11%	50µM*
Cc1c(NS(=O)(=O)c2cccc(C(=O)O)c2)c(=O)n(-c2ccccc2)n1C	-5%	-1%	-9%	8%	50µM*!	73%
CCCOc1ccc(/C=N/NC(=O)c2ccc(Cn3cc([N+](=O)[O-])cn3)o2)cc1	-5%	-16%	-6%	-16%[57.1 µM]	?	32µM*
Cc1ccc(NC(=O)C2CCN(S(=O)(=O)c3cccc4nonc34)CC2)cc1C	-3%	-5%[60.1 µM]	13%	nt	-20%	-11%
CCN=C1S/C(=C/c2ccc(-c3ccc(Cl)cc3C(=O)O)o2)C(=O)N1CC	?	-18%	35µM*	-27%	-6%	0%
COc1cc(OC)cc(C(=O)OCC(=O)NCc2ccco2)c1	12%	-38%	?	7%[11.6 µM]	45µM*	nt
O=C(/C=C/c1ccccc1)Nc1cccc(S(=O)(=O)Nc2ccccc2F)c1	-18%	-19%	-9%	40µM*	-6%	-27%
COc1ccccc1NC(=O)Cn1c(=O)n(-c2cccc(C)c2)c(=O)c2c1c1cc(C)ccc1n2C	1%	-12%[60.1 µM]	-19%	nt	16%	-1%
NC(=O)c1ccc(N=Nc2c(O)c3ccccc3[nH]c2=O)cc1	nt	nt	nt	nt	nt	33%
O=C(O)COc1ccc(/C=N/n2c(COc3ccccc3)nc3ccccc3c2=O)cc1	5%	-12%	-1%	-32%	8%	3%[57.1 µM]
Cc1ccc(NS(=O)(=O)c2c(C)nc3sc(C)c(C)n3c2=O)cc1F	-8%	-23%	-14%	nt	-27%	-27%
O=C(O)c1cc(-c2ccc(/C=c3\sc4nc5ccc(Br)cc5n4c3=O)o2)ccc1Cl	nt	nt	nt	nt	nt	1.6µM*
Cc1ccc(OCCCCn2nnc3sc4c(c3c2=O)CCC(C)C4)cc1 (stereo unspecified)	1%	-24%	nt	nt	-25%	25µM*
O=C(O)CCc1ccc(-c2cccs2)o1	-16%	?	45µM*	?	40µM*	-21%
Cc1cc2c(cc1S(=O)(=O)NCc1ccc(F)cc1)OCC(=O)N2	16%	-9%	-12%	nt	68%	2%
COc1cccc(N=C2NC(=O)/C(=C/c3cc([N+](=O)[O-])ccc3O)S2)c1	?	-11%	28µM*	-11%[11.6 µM]	?	40%
CCN(c1ccccc1)S(=O)(=O)c1cc(C(=O)NCc2ccco2)ccc1C	7%	-14%	79µM*	-4%[11.6 µM]	?	nt
SMILES	FEN1 inh	POLK inh	POLH inh	WRN helicase inh	Pol iota inh	Pol beta inh
CCSc1ncc(Cl)c(C(=O)N(Cc2ccc(N(C)C)cc2)C2CCS(=O)(=O)C2)n1 (stereo unspecified)	1%	-13%	-5%	-19%	5%	-11%
COc1ccc(C(=O)/C=C/c2cc(C(=O)O)cc3c2OCOC3)c(O)c1	-4%	-27%	50µM*	?	?	?
CCOc1ccc(NC(=O)Cn2c(=O)n(CCCCCC(=O)NCc3ccccc3)c(=O)c3sccc32)cc1	-2%	6%	nt	nt	5%	16%
CCCCCN1C(C(=O)c2ccccc2)=C(NC(=O)c2ccc(OC)cc2)c2ccccc2S1(=O)=O	-11%	-8%	-2%	nt	-10%	-3%
CCOc1ccc2nc(SCC(=O)c3ccc(O)cc3O)sc2c1	4%	?	?	-7%	?	35µM*
O=C(NNc1cc(Cl)cc(Cl)c1)c1sccc1Cl	-3%	-1%	nt	nt	15%	nt
O=C(O)c1ccc2oc(=O)c(S(=O)(=O)c3ccc(F)cc3)cc2c1	2%	0%	-22%	0%	-7%	-1%
CCCCCNC(=O)c1ccc2c(=O)[nH]c3c(C(=O)NCC4CCCO4)sc(=S)n3c2c1 (stereo unspecified)	-5%	-44%	25µM*	?	-19%	-8%
O=C(CCc1nc2ccccc2c(=O)[nH]1)N1CCCc2ccccc21	-13%	-14%	50µM*	-7%[11.6 µM]	29%	nt
C#CCOCCOCCOCCNc1nc(N2CCN(C(=O)[C@H]([C@@H](C)CC)n3cc([C@@H](N)CC(C)C)nn3)CC2)nc(N2CCN(C(=O)[C@H](CCCCN)n3cc([C@@H](N)C(C)CC)nn3)CC2)n1 (stereo partly specified)	-2%	0%	-11%	4%	?	2%
Cc1cc(=O)oc2cc(OCC(=O)N/N=C/c3ccccc3[N+](=O)[O-])ccc12	?	?	?	?	28µM*	32µM*
O=C(C1CC1)N1CCc2cc(Br)cc(S(=O)(=O)Nc3ccc(C(F)(F)F)cc3)c21	-24%	-1%	-19%	nt	5%	21%
CC(C)n1cc(/C=N/NC(=O)COc2cccc3cccnc23)c2ccccc21	0%	-29%	?	?	7.9µM*	?
O=C(CN(c1cc(C(F)(F)F)ccc1Cl)S(=O)(=O)c1ccccc1)NCCc1ccccc1	-21%	12%	-27%	nt	22%	0%
O=S(=O)(c1ccccc1)N1CCN(S(=O)(=O)c2ccccc2)CC1	-49%	-35%	nt	nt	-40%	nt
COc1cc2nc(N3CCOCC3)nc(NC3CC3)c2cc1OC	-16%	-5%	nt	nt	27%	nt
Cc1cc(C(=O)CSc2nnc(-c3ccccc3)n2C)c(C)n1C	-9%	-20%	-3%	1%	-6%	-26%
CC1=NN2C(=N)/C(=C\c3ccc(SCc4ccccc4)o3)C(=O)N=C2S1	-7%	-14%	?	?	?	?
COc1ccc(C(=O)/C=C/c2ccccc2)c(O)c1	-19%	-1%	-1%	-9%	?	-2%
Cc1cc(SCC(=O)NC(=O)NCc2ccco2)nc2ccccc12	11%	-5%	-16%	-7%	?	0%
CC(C)CCn1c(SCC(=O)N2CC(=O)Nc3ccccc32)nc2scc(-c3cccs3)c2c1=O	3%	?	?	-12%	?	22µM*
